The campaign covered roughly 340,000 compounds. About 3,400 (1%) were called active. What follows is part of a selection rich in actives, with near analogues and random picks from the rest. Values without a mark were called inactive.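 How the source made its calls: active means inhibition above the mean over all tested compounds plus 3 SD (cut at about 4.2% in these data); inactive means the rest.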

In general, inhibition refers to the change of the read-out against control, counted positive when it falls.

Nuclear receptor subfamily 0 group B member 1 (Homo sapiens), sequence (P51843 207-470 limits assumed): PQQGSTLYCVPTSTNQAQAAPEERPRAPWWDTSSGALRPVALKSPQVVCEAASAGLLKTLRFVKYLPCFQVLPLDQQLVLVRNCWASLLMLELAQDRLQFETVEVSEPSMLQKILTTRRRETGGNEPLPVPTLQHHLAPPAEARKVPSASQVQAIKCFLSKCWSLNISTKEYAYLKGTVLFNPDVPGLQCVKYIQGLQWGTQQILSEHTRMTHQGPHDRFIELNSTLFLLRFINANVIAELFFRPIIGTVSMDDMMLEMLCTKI

The test has as its target Nuclear receptor subfamily 0 group B member 1 (Homo sapiens) (UniProt P51843). In words: DAX1 (NR0B1) inhibitors, primary screen, cell-based, HEK293, Gal4-DAX1, luciferase luminescence (AID 504766).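 Further: 0% = DAX1-transfected cells with DMSO and 100% = empty-vector control cells with DMSO; inhibition shows as a rise in luminescence from relieved DAX1 repression.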 Conditions: HEK293 Gal4-DAX1 luciferase reporter, at 6.75 µM, stronger effect = higher value. Background: A reporter such as luciferase makes a cellular process visible.
On to `Nc1cccc(OCCCCCOc2cccc(N)c2)c1`, for which the inhibition was -0.21%. For `COc1cccc(NC(=O)CN(C)C(=O)c2cc(Cl)nc3ccccc23)c1`, the inhibition was -0.56%. For the compound `O=C(CSC(=S)N1CCCCC1)c1c(F)cccc1F`, the inhibition was 8.18% (active). As for `O=C(NC1CCCCCCC1)c1cccs1`, the figure is 0.85%. The result for `CC(C)n1ncc2c(C(=O)N3CCN(Cc4cccs4)CC3)cc(C3CC3)nc21` reads -1.38%; that for `C[C@H](CO)N1C[C@H](C)[C@H](CN(C)C(=O)Nc2ccc3c(c2)OCO3)Oc2ncc(Br)cc2C1=O`, 2.47%.

For `COc1cc2c(cc1OC)C(=O)NCC(C)(C)O2`, the inhibition was 4.35% (active). The result for `C[C@@H]1CN([C@H](C)CO)C(=O)CCCn2nncc2CO[C@@H]1CN(C)S(=O)(=O)c1cccc(C#N)c1` reads 2.66%. Regarding `C[C@H]1CN(c2ccc(Br)cc2)C(=O)[C@@H]1CC(=O)Nc1ccc(Br)cc1`, the inhibition was 0.61%. The result for `CC(C)CCC(=O)Nc1cc(S(=O)(=O)N2CCOCC2)ccc1N1CCCC1` reads -0.01%; that for `CCn1c(SCC(=O)NC2CC2)nnc1-c1ccccc1OC`, 1.22%. Regarding `COc1ccccc1N1CCN(C(=O)c2cc3c(-c4ccc(Cl)cc4)nn(C)c3s2)CC1`, the inhibition was 2.84%. The result for `O=C(NCCCn1ccnc1)c1cc(-c2ccccc2)on1` reads 4.72% (active); that for `Cc1noc(C)c1NC(=O)N(C)C[C@@H]1Oc2cc(Br)ccc2S(=O)(=O)N([C@@H](C)CO)C[C@H]1C`, 0.32%. In the case of `CC(=O)Nc1c(-c2ccc(C)cc2)nc2ccc(Cl)cn12`, the inhibition is 0.08%.

Regarding `Cc1nc(-c2ccc(Cl)cc2)sc1C(=O)CBr`, the inhibition was -0.83%.

As for `COc1ccc(OC)c(/C=C/C(=O)c2ccc3c(c2)OCO3)c1`, the inhibition was 5.49% (active). Regarding `O=C(OCc1ccccc1)N1CCC2CC1c1cc(N3CCN(S(=O)(=O)c4cc(Cl)cc(Cl)c4)CC3)ccc12` (configuration not stated), the inhibition was 1.86%. Regarding `COc1ccccc1NC(=S)N1CCN(c2ccc(F)cc2)CC1`, the inhibition was 0.5%. As for `CC1(c2cccc(Br)c2)NC(=O)N(CC(=O)NCCC2=CCCCC2)C1=O` (configuration not stated), the figure is 1.45%; as for `CCCC(=O)N1c2ccccc2NC2=C(C(=O)CCC2)C1c1ccc(F)cc1` (configuration not stated), -0.04%. As for `CC(=O)c1cccc(NC(=O)C2COc3ccccc3O2)c1` (configuration not stated), the figure is 2.01%; as for `CCC1NC(=O)c2cccnc2-n2c1nc1ccc(C)cc1c2=O` (configuration not stated), 0.22%. As for `Cc1cccc(Nc2nc(-c3ccccc3)cs2)n1`, the figure is 7.24% (active); as for `C/C(COc1ccccc1)=N\NC(=O)c1nnn(-c2nonc2N)c1-c1ccc(C)cc1`, 1.15%; as for `Cc1ccc(S(=O)(=O)N2C[C@@H](C)[C@]3(C2)[C@H](O)[C@H](OC(=O)NCc2ccccc2)C[C@H]2C(=O)N(c4ccccc4)C(=O)[C@H]23)cc1`, 0.21%.

Take `CCOC(=O)c1cnn2c(SC)ncnc12`: the inhibition was 0.53%. For the compound `CCOC(=O)C1=C(C)c2ccccc2OC1(C)C(=O)OCC` (configuration not stated), the inhibition was 0.33%. Regarding `CCN(CC)C(=O)C1=C(C)N(Cc2ccccc2)C(=O)C(CC(=O)NC(c2ccccc2)c2ccccc2)C1` (configuration not stated), the inhibition was -0.09%. As for `CC(=O)NN1C(=O)c2ccccc2NC1c1ccccc1` (configuration not stated), the figure is -1.71%; as for `COc1ccc(OC)c(/C=C/C(=O)OCC(=O)Nc2ccc3c(c2)OCCO3)c1`, 0.21%; as for `Cc1ccc(OCc2nc3ccccc3n2C)cc1`, 4.76% (active). As for `Cc1ccc(C(=O)OCC(=O)NC2CCCCCCC2)cc1C`, the figure is 1.83%; as for `COCCNC(=O)CSc1nc(N)c(NC(=O)c2ccco2)c(=O)[nH]1`, 0.48%; as for `CCOc1ccc2sc(NS(=O)(=O)c3ccc(N)cc3)nc2c1`, 2.57%. Consider `C[C@@H]1Cn2cnc(C(=O)Nc3ccc(CNC(=O)OC(C)(C)C)cc3)c2C(=O)N1`, for which the inhibition is -0.54%. The result for `O=C(Nc1ccc2c(c1)[C@@H]1C[C@@H](CC(=O)N3CCCCC3)O[C@@H](CO)[C@@H]1O2)NC1CCCCC1` reads 0.47%. The result for `CN(C)S(=O)(=O)c1cccc(NC(=O)COc2ccc3ccccc3c2)c1` reads -1.43%; that for `NC(=O)CSc1nnc(-c2cccc(S(=O)(=O)N3CCOCC3)c2)o1`, 0.86%; that for `Cc1ccc(CSc2nsc(C)c2C#N)cc1`, 4.45% (active). The result for `CCOC(=O)C1C(c2ccc(OC)c(OC)c2)c2c([nH][nH]c2=O)CC1(C)O` (configuration not stated) reads 0.5%; that for `CCCn1c(N)c(C(=O)CSc2nnc(Cc3cccs3)n2C2CC2)c(=O)[nH]c1=O`, 0.35%; that for `CC1CCN(c2ccc3c(c2)S(=O)(=O)c2cc(C(=O)O)ccc2C3=O)CC1`, -0.21%.

As for `CC1CC(NC(=S)N(C)C)CC(C)(C)C1` (configuration not stated), the inhibition was 1.5%. As to `C[C@H]1CN([C@@H](C)CO)C(=O)c2cc(Br)cnc2O[C@H]1CN(C)S(=O)(=O)c1cccs1`, the inhibition is 0.93%. The result for `CN(Cc1ccccc1)C(=O)c1cccc(C(=O)N(C)Cc2ccccc2)c1` reads 0.91%; that for `O=C(/C=C/c1ccc2c(c1)OCCO2)c1ccc(O)cc1`, 16.4% (active); that for `Cc1ccc(NC(=O)CN2CCC(C(N)=O)CC2)cc1[N+](=O)[O-]`, 0.4%.

As for `O=C(NN=Cc1ccc([N+](=O)[O-])cc1)C1CC1`, the inhibition was 0.79%.

`OCCC#Cc1ccc(CN2CCN(Cc3ccsc3)C(CCO)C2)cc1` (configuration not stated): the inhibition is 2.04%. The result for `COc1ccc(NC(=O)CN2C(=O)NC(C)(c3ccccc3)C2=O)cn1` (configuration not stated) reads 1.1%.

As to `CC(C)CC(=O)N/C(N)=N/c1nc2ccccc2s1`, the inhibition is 0.77%.

In the case of `Brc1ccccc1C1N=C(c2ccccc2)NO1` (configuration not stated), the inhibition was 1.91%. The result for `Cc1c(NC(=O)CSCc2ccccc2)cccc1C(=O)O` reads 0.3%. The result for `COc1cc(SC)ccc1C(=O)NCCOc1ccccc1Cl` reads 4.52% (active). The result for `COc1ccc(C(CNC(=O)CSc2ccccc2)N2CCOCC2)cc1` (configuration not stated) reads 1.43%.

In the case of `Cc1ccc(S(=O)(=O)N2CCOCC2)cc1NC(=O)c1ccncc1`, the inhibition was 0.21%.

The values above are taken from PubChem BioAssay AID504766 (The Scripps Research Institute Molecular Screening Center, 2011).
